From paper PMC11062922 (Nature Chemical Biology, 2023)
Read-outs that look alike come from different tables or passages of the source.

Experiments:
Design in all cases: species or system human, MV4-11 + K-562 + COLO205 + SK-N-BE2 + OVCAR-8
FECH = conditions: read-out: apparent Kd, compound concentrations: 100 nM and 1000 nM (sheet 'Samples'), n = 1
EIF2AK1 = conditions: read-out: apparent Kd, n = 1
MAP4K3 = conditions: read-out: apparent Kd; compound concentrations: 100 nM and 1000 nM (sheet 'Samples'), CATDS: 1.29423166532144E-2; n = 1
TAOK3 = conditions: read-out: apparent Kd, compound concentrations: 100 nM and 1000 nM (sheet 'Samples'), n = 1
PRKCA = conditions: read-out: apparent Kd, compound concentrations: 100 nM and 1000 nM (sheet 'Samples'), n = 1
PRKCQ = conditions: read-out: apparent Kd, compound concentrations: 100 nM and 1000 nM (sheet 'Samples'), n = 1
NUAK2 = conditions: read-out: apparent Kd, compound concentrations: 100 nM and 1000 nM (sheet 'Samples'), n = 1
MST1R = conditions: read-out: apparent Kd, compound concentrations: 100 nM and 1000 nM (sheet 'Samples'), n = 1
TP53RK = conditions: read-out: apparent Kd; compound concentrations: 100 nM and 1000 nM (sheet 'Samples'), CATDS: 0.13765543946778; n = 1
MET = conditions: read-out: apparent Kd, n = 1
AXL = conditions: read-out: apparent Kd, n = 1
CHEK1 = conditions: read-out: apparent Kd, n = 1
FGFR1 = conditions: read-out: apparent Kd, n = 1
PAK6 = conditions: read-out: apparent Kd; compound concentrations: 100 nM and 1000 nM (sheet 'Samples'), CATDS: 5.6767334452466102E-2; n = 1
ULK3 = conditions: read-out: apparent Kd; compound concentrations: 100 nM and 1000 nM (sheet 'Samples'), CATDS: 7.6579624487381603E-3; n = 1
STK11 = conditions: read-out: apparent Kd; compound concentrations: 100 nM and 1000 nM (sheet 'Samples'), CATDS: 6.0653418391634698E-2; n = 1
AKT3 = conditions: read-out: apparent Kd; compound concentrations: 100 nM and 1000 nM (sheet 'Samples'), CATDS: 1.96345458497789E-2; n = 1
[1] = compound concentrations:100 nM and 1000 nM (sheet 'Samples')

## O=C1N=C(NCCc2cccc(Cl)c2)S/C1=C\c1ccc2ncccc2c1 [RO4509201-000]
FECH; CATDS: 5.2952837559238602E-2
  potency estimated from few doses: 2.08 µM

## CC(C)c1nc(-c2cccc(NS(=O)(=O)c3ccccc3)c2)c(-c2ccnc(Nc3ccc4c(c3)CN(C)CC4)n2)s1 [GSK1649598A]
EIF2AK1; compound concentrations: 100 nM and 1000 nM (sheet 'Samples'), CATDS: 1.2049138134939999E-2
  potency estimated from few doses: 2.29 µM
MAP4K3
  potency estimated from few doses: 1.57 µM
TAOK3; CATDS: 1.6812822211495999E-2
  potency estimated from few doses: 0.6 µM

## Cn1cc(C2=C(c3cn(CCCO)c4ccccc34)C(=O)NC2=O)c2ccccc21 [RO0317377-000]
PRKCA; CATDS: 0.117489729482602
  potency estimated from few doses: 1.24 µM
PRKCQ; CATDS: 9.7872401763747702E-2
  potency estimated from few doses: 2.02 µM

## CN1C(=O)c2ccccc2N(C)c2nc(Nc3cnn(C4CCNCC4)c3)ncc21 [XMD-17-51]
NUAK2; CATDS: 1.40993766530741E-2
  potency estimated from few doses: 1.63 µM
TAOK3; CATDS: 4.0612086764621601E-2
  potency estimated from few doses: 0.0783 µM

## COc1cc(Nc2ccnc3cc(-c4ccncc4)ccc23)cc(OC)c1OC.Cl [GW494610A]
FECH; CATDS: 2.4367792327904599E-2
  potency estimated from few doses: 1.07 µM
MST1R; CATDS: 2.33652063903033E-2
  potency estimated from few doses: 1.28 µM

## CCc1nc(-c2cccc(N(C)S(=O)(=O)c3ccccc3)c2)c(-c2ccnc(Nc3ccc(N4CCN(C(C)=O)CC4)nc3)n2)s1 [GSK1645895A]
TP53RK
  potency estimated from few doses: 1.94 µM

## Cc1cccc(Nc2nc(NCCN)ncc2C(N)=O)c1 [GSK1292139B]
PRKCA; CATDS: 7.8456539991917998E-2
  potency estimated from few doses: 1.1 µM

## CS(=O)(=O)Cc1ccc(Nc2nccc(-c3c(-c4cccc(NC(=O)C5CCCCC5)c4)nn4ncccc34)n2)cc1 [GSK350559A]
MET; [1]
  potency estimated from few doses: 1.78 µM

## CS(=O)(=O)CCNCc1ccc(-c2ccc3ncnc(Nc4ccc(OCc5cccc(F)c5)c(C(F)(F)F)c4)c3c2)o1 [GW576484X]
MST1R; CATDS: 4.8936571303095901E-2
  potency estimated from few doses: 2.07 µM

## O=C1N=C(NCc2cccs2)SC1Cc1ccc2ncccc2c1 (stereo not drawn) [RO4629078-000]
AXL; compound concentrations: 100 nM and 1000 nM (sheet 'Samples'), CATDS: 8.9637378169906395E-3
  potency estimated from few doses: 0.899 µM
CHEK1; compound concentrations: 100 nM and 1000 nM (sheet 'Samples'), CATDS: 9.1517924527920996E-3
  potency estimated from few doses: 0.847 µM
FGFR1; compound concentrations: 100 nM and 1000 nM (sheet 'Samples'), CATDS: 7.8188916788292304E-3
  potency estimated from few doses: 1.4 µM
NUAK2; CATDS: 9.28769092053984E-3
  potency estimated from few doses: 0.813 µM
PAK6
  potency estimated from few doses: 0.0434 µM
PRKCQ; CATDS: 4.8799216922885302E-2
  potency estimated from few doses: 0.0521 µM
ULK3
  potency estimated from few doses: 1.51 µM

## NC(=O)c1cccc(Nc2nccc(Nc3cccc4[nH]ncc34)n2)c1 [GW782612X]
STK11
  potency estimated from few doses: 0.342 µM

## Cl.Cl.Cl.c1ccc(Oc2ccc(Nc3ccnc4cc(-c5ccc(CN6CCNCC6)o5)ccc34)cc2)nc1.c1ccc(Oc2ccc(Nc3ccnc4cc(-c5ccc(CN6CCNCC6)o5)ccc34)cc2)nc1 [GW567142A]
AKT3
  potency estimated from few doses: 1.22 µM

## COc1ccc(Nc2nccc(N3CCC(NC(=O)Nc4ccc5c(c4)OCO5)C3)n2)cc1 (stereo not drawn) [GSK1379745A]
CHEK1; compound concentrations: 100 nM and 1000 nM (sheet 'Samples'), CATDS: 3.4900444296342099E-2
  potency estimated from few doses: 2.07 µM

## CCn1cc(-c2ccnc3[nH]c(-c4cccc(CN(C)C)c4)cc23)c(-c2ccc(NC(=O)N(C)C)cc2)n1 [GSK1070916]
AXL; [1]
  potency estimated from few doses: 0.891 µM

## CCN(CC)CCOc1ccc(Nc2ncc3cc(-c4c(Cl)cccc4Cl)c(=O)n(C)c3n2)cc1 [SB-601273]
EIF2AK1; [1]
  potency estimated from few doses: 0.802 µM
FGFR1; [1]
  potency estimated from few doses: 0.388 µM

## CN1CCN(Cc2ccc(NC(=O)Nc3ccc(N(C)c4ccnc(Nc5ccc(CS(C)(=O)=O)cc5)n4)cc3)cc2)CC1.Cl [GW827654A]
MET; compound concentrations: 100 nM and 1000 nM (sheet 'Samples'), CATDS: 3.7030406739302302E-2
  potency estimated from few doses: 1.38 µM

## COc1cc(/C=N/Nc2ncnc3[nH]ncc23)ccc1O [GW578748X]
CHEK1; [1]
  potency estimated from few doses: 0.592 µM

## CN1CCc2ccc(Nc3nccc(-c4c(-c5cccc(NC(=O)c6c(F)cccc6F)c5)nc5ccccn45)n3)cc2C1.Cl [GSK1010829B]
TAOK3; CATDS: 3.3504953987682898E-2
  potency estimated from few doses: 1.49 µM
